Screening results (PubChem)
D3 ag – agonists of human D3 dopamine receptor; D3R DiscoveRx beta-arrestin cells, luminescence, 90 min; max activation, %; hit rate 0.58% among 410,000; in the data active means max activation above about 30%; further: 0% is about no effect
Target sequence (P35462 whole entry, looked up): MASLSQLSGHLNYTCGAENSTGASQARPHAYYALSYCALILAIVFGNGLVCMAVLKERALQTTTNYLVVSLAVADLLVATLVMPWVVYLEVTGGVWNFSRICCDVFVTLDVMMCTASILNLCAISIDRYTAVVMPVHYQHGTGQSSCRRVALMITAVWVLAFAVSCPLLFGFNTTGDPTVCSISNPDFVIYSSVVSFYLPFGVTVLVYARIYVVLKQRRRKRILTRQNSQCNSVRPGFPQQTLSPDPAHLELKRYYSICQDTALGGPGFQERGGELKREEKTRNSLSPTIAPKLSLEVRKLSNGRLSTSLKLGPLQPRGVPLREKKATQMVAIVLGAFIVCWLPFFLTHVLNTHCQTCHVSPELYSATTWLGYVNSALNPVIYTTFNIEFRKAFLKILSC
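Agonist mode: compounds and dopamine controls were applied to plated cells for 90 min at 37 degrees C after an overnight attachment at 1500 cells/well. Luminescent read-out followed 30 - 60 minutes at room temperature with DiscoveRx detection reagent.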
S2 tox – viability counter-screen for ATXN expression inhibitors | S2 cells (HEK-293 line with an ATXN2-luciferase reporter) viability, CellTiter-Fluor protease fluorescence, 24 h | Potency, µM (doses to about 56.7 µM), most hits filed as cytotoxic | hit rate 0.49% among 400,000 | AID 651635; further: potency means the concentration at half of the fitted maximal effect; nearly all actives have a fitted effect of over 40% in size
HepG2 viability – HepG2 cytotoxicity, counter-screen for TGF-b inhibitors; hit rate 0.76% among 410,000; HepG2 CAGA-GFP viability, ATP luminescence, 18 h; Potency, µM (titrated, usually from 46.1 µM), inactives show top-dose activity change, negative = cytotoxicity, hits mostly cytotoxic; AID 588856; further: potency means the concentration at half of the fitted maximal effect
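CellTiter-Glo luminescence gave cytotoxicity after 18 hours at 37 degrees C. The cells were HepG2 CAGA-GFP in 1% FBS DMEM, stimulated with 500 pg/mL TGF-beta after compound addition. %Activity was normalised to no-cell wells (complete cell-killing) and DMSO (no toxicity), and curves were fitted and classified.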
TGFb inhibitor – inhibitors of TGF-b signaling | HepG2 CAGA-GFP TGF-b/SMAD3 reporter, GFP fluorescence, 18 h; TGF-beta stimulated, 500 pg/mL final | Potency, µM (doses to about 46.1 µM), for the others: at the top dose activity, negative = inhibition, actives largely listed as inhibitors | hit rate 1.2% among 410,000 | AID 588855; further: potency means the concentration at half of the fitted maximal effect; on the % scale 0 is the no-effect control and ±100 the full control effect; nearly all actives have a fitted effect of over 65% in size
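TGF-beta reporter screen: HEPG2 CAGA-GFP, 1% FBS, 500 pg/mL TGF-beta final, 18 h; per-cell GFP summed per well; curves fitted and categorized by class.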
ATXN2 expr inh – reduces ATXN2 reporter expression in HEK-293 cells; HEK-293 ATXN2-luciferase reporter, luminescence, 24 h; Potency, µM (titrated, usually from 57 µM), inactives show at the top dose activity change, negative = inhibition, most hits filed as inhibitors; hit rate 0.72% among 360,000; AID 1745845; further: potency means the concentration at half of the fitted maximal effect; on the % scale 0 is the no-effect control and ±100 the full control effect; nearly all actives have a fitted effect of over 55% in size
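qHTS (up to 57 uM final) was run with 24 h compound exposure of reporter cells at 37 °C. Each well was multiplexed: SteadyGlo luminescence measured ATXN2-luciferase expression after a fluorogenic Gly-Phe-AFC viability readout (25 uM final).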
DRD3 antagonist – blocks the human D3 dopamine receptor. hit rate 2.5% among 360,000. AID 652054. P35462. max response, negative = inhibition, %. D3R cells, DiscoveRx beta-arrestin luminescence, antagonist mode; stronger effect = lower value; in the data active means max response below about -50%; inconclusive means no clear call, values can overlap the other calls; further: on the % scale 0 is the no-effect control and ±100 the full control effect
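Cells expressing the human receptor were seeded at 1500 cells/well, incubated overnight at 37 degrees C in 5% CO2, then exposed to library compounds with dopamine controls for 90 minutes at 37 degrees C before luminescent detection.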
* hit, by the source's call; i = inactive; ? = inconclusive; nt = no result given. In the library only some 4.8% were active in any assay of this set; here they are far more common. Unless noted, the call rests on the fitted dose curve; in most records, active means well fitted curve in the direction sought with a large enough effect; inconclusive means small, poorly fitted or top-dose-only effect, or another doubt; inactive means no such curve, though single readings can be large; an effect the other way counts as inactive or inconclusive.

SMILES | D3 ag | S2 tox | HepG2 viability | TGFb inhibitor | ATXN2 expr inh | DRD3 antagonist
c1ccc(-c2nnc(-c3ccccn3)s2)nc1 | 2 | i | -6% | -13% | 8.9µM* | 2
O=[N+]([O-])c1ccccc1OCCCNCc1ccccc1 | -12 | i | -14% | -5% | -19% | -63*
Cc1ccc(OCCCCN(C)Cc2ccccc2)c(Br)c1 | -16 | ? | -85% | ? | -35% | -55*
COC1=C(Nc2ccc(OC)cc2)C(=O)c2ccccc2C1=O | 1 | ? | -58% | 16µM* | 3% | 19
O=c1[nH]c2cc([N+](=O)[O-])ccc2c2ccccc12 | -10 | i | 4% | -6% | -39% | 3
CC(C)C1Nc2c(O)cc(Cl)c([N+](=O)[O-])c2C2C=CCC21 (stereo not given) | 12 | ? | -36% | 13µM* | ? | 1
Cc1cc(C(=O)N2CCCC(N3CCN(c4cccc(C(F)(F)F)c4)CC3)C2)no1 (stereo not given) | -1 | i | 19% | -11% | -1% | 14
CCn1cc(C(=O)N2CCN(c3ccccc3)CC2)c(=O)c2cc(S(=O)(=O)N3CCCC3)ccc21 | -11 | i | 7% | -4% | -14% | nt
CC(C)c1ccc(Cn2cnc3c(cnn3C(C)(C)C)c2=O)cc1 | nt | nt | -13% | -8% | nt | nt
CN(CC(=O)NCCN1CCN(c2ccccc2)CC1)S(=O)(=O)c1ccc2c(c1)CCC(=O)N2 | 21 | i | -8% | 11% | -8% | -64*
S=c1sc2c(Cl)ncnc2n1-c1ccccc1 | -6 | ? | -86% | ? | nt | -61*
COc1ccc(-c2c(C#N)c(SCC(=O)Nc3ccc(C)c(C)c3)nc(C)c2C(=O)Nc2ccccc2)cc1OC | 3 | i | -3% | -3% | 9% | nt
CCOC(=O)c1cccc(NC(=O)c2ccc(-n3cnnn3)cc2)c1 | 74* | ? | 11% | 8% | -34% | -3
Cc1ccccc1OCc1ccc(-c2nc(C#N)c(NCc3cccnc3)o2)o1 | 8 | ? | -36% | ? | 32µM* | nt
Cc1cccc(COC[C@H](CC(C)C)N2CCN(C(=O)c3ccc(C(C)(C)C)cc3)CCC2=O)c1 | 7 | nt | nt | nt | ? | 69
Cc1ccc(S(=O)(=O)Nc2cccc3ncccc23)s1 | -25 | ? | 0% | ? | ? | -77*
O=C(CN1CCCCCC1)Nc1ccc(Br)cc1 | -29 | i | -2% | -5% | 11% | -114*
CCOCCc1nn2c(=O)cc(COC(=O)c3ccccc3NC(=O)C3CCCCC3)nc2s1 | 0 | i | -40% | 1% | 10% | nt
CC(=O)OC[C@@H]1CN(Cc2ccccc2)C[C@H](n2cnc3c(NC4CCC4)ncnc32)O1 | -6 | i | -2% | 11% | -5% | -14
CCc1ccc(C(=O)CSc2nc(-c3ccccc3)nc3c2CCCC3)cc1 | -8 | i | -19% | 4% | 15% | nt
COc1ccc(CCNC(=O)c2ccc3c(c2)N(Cc2ccccc2Cl)C(=O)c2ccccc2S3)cc1OC | -2 | nt | -14% | ? | nt | nt
O=[N+]([O-])c1ccc(-c2nc(C(Cl)Cl)c3ccccc3n2)cc1 | -13 | ? | -26% | 2% | 4µM* | -59*
O=C(Nc1ccc(Oc2cccnc2)cc1)C1CCN(Cc2cc(Cl)ccc2O)CC1 | -5 | ? | -54% | 13µM* | nt | -19
COc1ccc(NC(=O)c2c(N)c(C(=O)c3ccc(OC)cc3)n3ccccc23)cc1 | -9 | i | -6% | -10% | 1% | nt
Cc1ccc(-c2c[n+](CC(=O)Nc3nc(-c4ccccc4)cs3)c3n2CCC3)cc1 | -15 | i | -11% | 5% | 1% | 6
Cc1ccc(-c2nnc(SCC(=O)NC(C)(C)C)nc2-c2ccc(C)cc2)cc1 | -1 | ? | -16% | ? | -16% | nt
Cc1ccc(-c2nc3c(c(SCC(=O)Nc4cccc(C(=O)O)c4)n2)Cc2cccc(C)c2O3)cc1 | nt | nt | 0% | -4% | nt | nt
CC1(C)Cc2ccccc2C(Nn2cnnc2)=N1 | -4 | i | 7% | -14% | 4% | 6
Cc1ccc(C2CC(=O)NC(SCc3ccccc3)=C2C#N)o1 (stereo not given) | -3 | i | -40% | 2% | -15% | -62*
